Only some compounds are listed: those with a hit (about 10% of all), similar ones and a draw of the others.
ALDH1A1 inh: inhibitors of human aldehyde dehydrogenase 1A1; P00352; Purified ALDH1A1, NADH fluorescence, propionaldehyde substrate; Potency, µM (titrated, usually from 75.3 µM), inactives show top-dose activity, negative = inhibition, actives largely listed as inhibitors; hit rate 7.3% among 220,000; active = well fitted inhibition curve with a large enough effect, not every such curve was filed as active; inconclusive = small, poorly fitted or top-dose-only effect, or another doubt; inactive = no such curve, though single readings can be large or run the other way;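 note: potency is the fitted concentration of half-maximal effect; plate controls were no enzyme wells and a reference inhibitor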
HPGD block: blocks human HPGD enzyme activity. Potency, µM, without a hit: at the top dose activity change, negative = inhibition, hits mostly inhibitors. AID 894. P15428. hit rate 4.3% among 150,000. purified HPGD, NADH fluorescence kinetic, PGE2 substrate; active = well fitted inhibition curve with a large enough effect, not every such curve was filed as active; inconclusive = small, poorly fitted or top-dose-only effect, or another doubt; inactive = no such curve, though single readings can be large or run the other way; note: potency is the fitted concentration of half-maximal effect
Target sequence (P15428 whole entry, looked up): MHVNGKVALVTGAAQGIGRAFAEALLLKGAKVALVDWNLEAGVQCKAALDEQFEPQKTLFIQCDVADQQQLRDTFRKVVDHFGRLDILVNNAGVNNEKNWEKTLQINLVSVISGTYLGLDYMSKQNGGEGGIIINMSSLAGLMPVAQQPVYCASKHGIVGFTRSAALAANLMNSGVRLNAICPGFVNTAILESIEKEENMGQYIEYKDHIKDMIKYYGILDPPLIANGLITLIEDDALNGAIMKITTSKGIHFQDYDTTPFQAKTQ
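20 nM HPGD preincubated 15 min at room temperature with compound in 50 mM Tris-HCl pH 8, 0.01% Tween 20. Started with 1 mM NAD+ and 30 uM prostaglandin E2; NADH fluorescence (360/450 nm) read 5 times over 30-s intervals, last minus first.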
GLA inh pH 4.5: inhibitors of human alpha-galactosidase A at pH 4.5. P06280. purified enzyme, 4-MU-alpha-Gal fluorescence, pH 4.5. activity change, negative = inhibition, % at 105 µM. 230,000 tested, under 10 active. AID 1467;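 note: 0% = full activity with enzyme and -100% = basal without enzyme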
GLA spleen mod: alpha-galactosidase A (human) modulation. P06280. human spleen homogenate, 4MU-alpha-Gal fluorescence, 40 min. Potency, µM (highest dose often 80 µM), for inactives: at the top dose activity change, negative = inhibition, actives largely listed as inhibitors. hit rate 0.008% among 240,000. AID 2107;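 note: potency is the fitted concentration of half-maximal effect; 0% = enzyme with vehicle and -100% = no enzyme basal signal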
Target sequence (P06280 32-429 limits assumed): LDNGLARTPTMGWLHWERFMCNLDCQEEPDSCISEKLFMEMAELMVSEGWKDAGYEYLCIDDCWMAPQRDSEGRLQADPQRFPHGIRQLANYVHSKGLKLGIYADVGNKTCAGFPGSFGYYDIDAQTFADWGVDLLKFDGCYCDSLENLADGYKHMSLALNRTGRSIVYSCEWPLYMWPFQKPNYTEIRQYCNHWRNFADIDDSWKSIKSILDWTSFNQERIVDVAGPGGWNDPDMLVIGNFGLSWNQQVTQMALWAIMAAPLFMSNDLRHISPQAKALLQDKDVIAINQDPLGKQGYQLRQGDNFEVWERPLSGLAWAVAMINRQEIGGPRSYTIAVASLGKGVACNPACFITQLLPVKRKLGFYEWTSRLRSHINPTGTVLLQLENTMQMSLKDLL
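Inhibition or activation of alpha-galactosidase in human spleen homogenate is scored by 4-MU fluorescence after 40 min at 37C, pH 5.0, with 1 mM substrate. AC50s come from concentration-response fitted to the Hill equation.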
PNC inhibitor: perinucleolar compartment assembly inhibition | PC3M PTB-GFP, PNC prevalence imaging, 16 h; hits give low values | activity change (PNC), negative = inhibition, % at 10 µM | hit rate 3.1% among 140,000;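 active = readout at or below -70, meaning at least 70% loss of cells showing the perinucleolar compartment, a nuclear body marking cancer cells; inconclusive = readout between -30 and a set limit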;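 note: plate controls were DMSO wells for no effect and camptothecin positive control wells for full effect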
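Read-out is percentage of cells bearing a perinucleolar compartment, from automated 20x imaging of fixed, Hoechst-stained PC3M PTB-GFP cells. Cells were seeded 4 h, then exposed 16 h to compound (23 nl of library stock) in duplicate plates.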
ALOX12 inhib: inhibitors of human 12-lipoxygenase (ALOX12). purified 12-hLO, xylenol orange hydroperoxide absorbance. Potency, µM (top dose mostly 57.1 µM), for the others: top-dose activity change, negative = inhibition, actives largely listed as inhibitors. hit rate 0.12% among 150,000; note: potency is the fitted concentration of half-maximal effect; nearly all actives have a fitted effect of over 55% in size
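Hydroperoxide formation by human 12-lipoxygenase from 40 uM arachidonic acid was followed colorimetrically via ferric-xylenol orange complex, using the 573/405 nm absorbance ratio. Enzyme concentration was 150 nM, with 30 min reaction at room temperature.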
An asterisk follows results filed as active; ? = inconclusive; nt = no result given; [ ] = remark or other dose. Unless noted, calls come from the whole dose curve; as a rule, active = well fitted curve in the direction sought with a large enough effect; inconclusive = small, poorly fitted or top-dose-only effect, or another doubt; inactive = no such curve, though single readings can be large; an effect the other way counts as inactive or inconclusive. Unless noted, % is set by controls: 0 for no effect and ±100 for the full control effect.

SMILES	ALDH1A1 inh	HPGD block	GLA inh pH 4.5	GLA spleen mod	PNC inhibitor	ALOX12 inhib
COC(=O)C1=C(C)N(CCCCCC(=O)O)C(=O)NC1c1ccccc1 (configuration not stated)	nt	nt	nt	4.8%	nt	nt
CCN(CC)c1ccc(NC(=O)CSc2nc(C)cc(=O)[nH]2)cc1	9.7%	-1.5%	0.0	7.4%	-9.5	-6.3%
COc1ccc(Cl)cc1NC(=O)CSc1nnc(Cc2cccn2C)n1-c1ccc(F)cc1	-2.5%	-3.1%	3.2	-7.1%	-85.1*	-1.8%
COc1cc2c(CCNC(C)=O)c[nH]c2cc1Cl	7.2%	-9.8%	3.6	5.8%	nt	-3.2%
Cc1nn(-c2ccccc2)c(Cl)c1/C=N\NC(=O)c1cncc(Br)c1	-13.3%	-8.1%	6.3	2.6%	?	1.6%
O=C(NC[C@@H]1CCCCN1)c1cc(OCC(F)(F)F)ccc1OCC(F)(F)F	6.2%[20.9 µM]	-5.1%	5.2	-2.8%[29.1 µM]	nt	-1.1%[25.6 µM]
COc1ccccc1CNC(=O)c1ccc(Br)o1	?	39.8µM*	-1.1	1.5%[119 µM]	?	1.2%[0.00818 µM]
Cc1c(Cl)ccc2c1NC(=O)[C@]21[C@@H]2C(=O)N(Cc3ccccc3)C(=O)[C@@H]2[C@@H]2CCCN21	2.82µM*	-27.0%	1.0	-0.5%	-126.9*	-29.4%
CCN1CCN(c2ccc(NC(=O)c3ccc4c(c3)[nH]c(=O)n4Cc3ccc(OC)cc3)cc2)CC1	-3.6%	-17.9%	-20.2	2.6%	?	-1.2%
COc1ccc(-c2nnc(SCC(=O)Nc3cc(C)on3)o2)cc1	-1.1%	nt	8.1	-0.7%	nt	nt
CN(c1ncc(C(F)(F)F)cc1Cl)n1cc(C(=O)O)c2ccccc2c1=O	3.3%	0.2%	0.7	-1.4%	-3.9	-3.7%
CCCCCOCC1CC(C/C(C)=N/Nc2nc(-c3ccccc3)cs2)C(=O)O1 (configuration not stated)	25.1µM*	-6.5%	2.9	-5.3%	36.4	-2.1%
COc1ccc(N2CC(C)Cn3c2nc2c3c(=O)n(Cc3ccccc3)c(=O)n2C)c(OC)c1 (configuration not stated)	31.6µM*	nt	-2.5	1.9%	nt	nt
Cn1cc(-c2nc3cnc(N4CCNCC4)nc3n(C)c2=O)c2ccccc21	-7.9%	nt	nt	-21.8%	nt	nt
C=CCN1C(=O)/C(=c2\sc3nc(=O)c(Cc4ccccc4Cl)nn3c2=O)c2ccccc21	3.55µM*	nt	-7.1	-3.2%	nt	nt
CCOC(=O)C1(Cc2cccc(OC)c2)CCCN(C(=O)CCc2cccnc2)C1 (configuration not stated)	1.3%	nt	-26.2	-6.7%	nt	nt
CCN(CC)c1ncnc2scc(C3COc4ccccc4O3)c12 (configuration not stated)	3.1%	-16.8%	-5.7	-3.6%	-100.0*	-2.1%
COc1ccc(NC(=O)/C(C#N)=C/c2c(C)nn(-c3ccc(F)cc3)c2Cl)cc1Cl	8.7%	-13.4%	4.9	-1.1%	-83.4*	-4.1%
CC(C)Cn1c(O)c(N=NC(=O)c2cccc(S(=O)(=O)N3CCCCC3)c2)c2ccccc21	3.55µM*	-11.5%	-7.3	-7.7%	3.8	4.9%
O=C(NC(c1ccccc1)c1ccccc1)c1ccc(=O)[nH]n1	4.47µM*	nt	0.9	4.7%	nt	nt
CC1(C)CC(N2CCCC2)=CC(=[N+]2CCCC2)C1	-5.5%	-12.5%	-22.9	4.7%	?	-2.8%
CC1(C)OC(c2ccccc2)=C/C(=C/C=Nc2ccccc2)O1	4.47µM*	-13.3%	-14.7	-16.4%	-23.7	-5.5%
CCN1C(=O)/C(=C2\SC(=S)N(CC3CCCO3)C2=O)c2ccccc21 (configuration not stated)	?	-1.9%	-6.6	-6.0%	13.9	-5.5%
CCCn1c(-c2cccc([N+](=O)[O-])c2)nc2c1c(=O)[nH]c(=O)n2Cc1ccccc1	-2.8%	-16.3%	5.2	9.8%	-20.7	-1.8%
O=S(=O)(NCc1ccc(Cl)cc1)c1cccc2cccnc12	nt	nt	0.7	-1.1%	nt	nt
SMILES	ALDH1A1 inh	HPGD block	GLA inh pH 4.5	GLA spleen mod	PNC inhibitor	ALOX12 inhib
CNc1nc(Sc2cccc(C(F)(F)F)c2)cc(C(F)(F)F)n1	-3.8%	?	-6.2	-11.4%	116.1	1.6%
CSc1nnc(-c2ccccc2)o1	-3.4%	?	-4.0	-5.6%	35.1	-0.9%
CCOC(=O)c1sc(NC(=O)CSc2nnc(-c3ccco3)n2CC)c(C(=O)OCC)c1C	?	?	-26.2	-0.1%	12.7	-1.7%
CCCOc1cc(N)ccc1C(=O)OCCN(CC)CC	7.4%[20.9 µM]	-7.5%	-5.5	-11.0%[29.1 µM]	nt	3.6%[25.6 µM]
CCOC(=O)OCC1OC(c2ccc(C(C)=O)cc2)C=CC1OC(=O)OCC (configuration not stated)	-17.1%[13.5 µM]	nt	nt	8.7%[17.5 µM]	nt	nt
CC(C)Nc1nc(Cl)nc(N(C#N)CN2C(=O)c3ccccc3C2=O)n1	?	-8.3%	0.9	7.0%	2.8	-1.0%
CCOC(=O)c1ccc(CNC(=O)C2CCCCC2C(=O)OCC(F)(F)F)o1 (configuration not stated)	?	-8.5%	3.7	-15.5%	59.1	2.5%
CCOC(=O)c1c(CN2CCOCC2)n(-c2ccccc2)c2cc(Br)c(OC)cc12	?	-11.6%	-3.6	-9.7%	-92.4*	-4.5%
CC(C)(C)OC(=O)N1CCC(C(=O)N2CCCCCC2)CC1	12.8%	14.1µM*	-2.7	0.4%	?	0.9%
CCCCC[C@H](O)/C=C/C=C/C=C/[C@H](O)C/C=C\CCCC(=O)O	4.2%	-1.2%	-1.3	-3.3%	nt	0.2%
CSc1ccccc1NC(=O)CSc1nnnn1-c1ccccc1SC	11.2µM*	-12.9%	-3.1	1.1%	?	-5.7%
CCOC(=O)c1c(C)n(C)c2ccc(OC)c(NC(=O)CN3CCN(C(=O)c4ccco4)CC3)c12	7.94µM*	-9.6%	-1.1	-7.3%	-10.8	-1.4%
CCN(CC)c1ccc(-c2nn3c(-c4n[nH]c5c4CCC5)nnc3s2)cc1	?	?	5.1	?	-99.0*	-1.2%
O=C(CSc1nnc(-c2ccccc2)n1-c1ccc(Cl)cc1)NNC(=S)Nc1ccccc1	15.8µM*	-17.6%	-6.8	0.6%	18.1	-19.2%
COc1ccc(/C=N/N=C2/NC(=O)C(CC(=O)O)S2)cc1OS(=O)(=O)c1ccccc1 (configuration not stated)	?	nt	-26.1	-2.1%	nt	nt
CCCCNC(=O)CCCn1c(=S)[nH]c2cc3c(cc2c1=O)OCO3	5.0%	15.8µM*	-3.6	-21.2%	?	-9.1%
COc1ccc2nc(C)cc(SCC(=O)N/N=C/c3ccc(O)c(O)c3)c2c1	28.2µM*	nt	-7.3	5.5%	nt	nt
Cc1occc1C(=O)NNC(=O)Nc1ccc([N+](=O)[O-])cc1	14.1µM*	nt	-4.6	-7.2%	nt	nt
O=C(CN1CCN(CC(=O)c2ccc(F)cc2)CC1)Nc1ccccc1Cl	2.24µM*	?	-6.4	7.8%	-7.1	3.9%
CC1Cn2c(nnc2-c2cccc(Cl)c2)S1 (configuration not stated)	7.2%	-28.8%	1.4	3.0%	-17.5	2.0%
O=C(CSc1nc2ccc(S(=O)(=O)N3CCOCC3)cc2[nH]1)N1CCOCC1	3.55µM*	3.55µM*	6.9	-4.0%	24.2	-0.3%
COc1ccc(-n2c(=O)c(-c3cccs3)nc3cnc(N4CCNCC4)nc32)cc1	?	?	nt	-0.8%	nt	-3.3%
COc1ccc(NC(=S)N(Cc2cccnc2)Cc2cc3cc(OC)c(OC)cc3[nH]c2=O)cc1	?	nt	7.3	3.5%	nt	nt
